Results on 40 compounds are retold here after PubChem BioAssay (NCI).

SMILES strings stand for the structures. Compounds without any hit were thinned out: in the full panel of roughly 83,000, 20% have a hit.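 Activity criterion: percent growth below 10, measured after cells in 96-well plates were exposed to a single compound concentration for 48 hours.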 The source made the active and inactive calls.

The test system of this test is SF-539 CNS. In words: NCI-60 one-dose screen, 48 h (100 = growth as untreated, 0 = no growth, -100 = all killed). To be noted: 10 µM.
For the compound `CCN1CCN(CCC(=O)Nc2cccc(-n3cc(-c4ccncc4)c(-c4ccc(Cl)c(OC)c4)n3)c2)CC1`, the growth was -51.9% (active). The figure for `O=C1/C=C/[C@@H](O)[C@@H]2C[C@@H](O)C[C@H]2/C=C/CCC[C@H](C(F)(F)F)O1` is 21.4% (inactive); for `CC[C@@H](C(=O)[C@@H](C)[C@@H](O)[C@H](C)[C@@H]1O[C@@H]([C@@H](CC)C(=O)N(CC)CC)CC[C@@H]1C)C1O[C@]2(C=CC(=O)[C@]3(CC[C@@](C)([C@H]4CC[C@](O)(CC)[C@H](C)O4)O3)O2)[C@H](C)C[C@@H]1C` (stereo not given in full) it is 44.8% (inactive). The figure for `COc1ccc(-c2cc(-c3ccc(Cl)cc3)nc(SCCCCCCC(=O)NO)n2)cc1OC` is 58.4% (inactive); for `N#CCc1csc(Cc2ccccc2)n1` it is 104% (inactive); for `CC(C)(C)OC(=O)CN1CCc2c(sc3ncnc(N/N=C/c4ccccc4Br)c23)C1` it is 84.1% (inactive).

As for `CC(CN(C)C)Oc1ccccc1NC1=C(Cl)C(=O)C(Nc2ccccc2OC(C)CN(C)C)=C(Cl)C1=O` (stereo not given), the growth was -98% (active).

With `Nc1ccn(Cc2nnc(CCC(=O)c3nc4ccccc4[nH]3)o2)c(=O)n1`, the growth is 86.8% (inactive). The same measure for `CC(C)(C)OC(=O)CN1CCc2c(sc3ncnc(N/N=C/c4cccc5ccccc45)c23)C1`: 24.3% (inactive); for `CCOC(=O)c1cc(C(=O)c2ccc(Cl)cc2)n2ccc(-c3cc[n+](CC(=O)c4ccc(OC)cc4)cc3)cc12`: 89.5% (inactive). As for `NS(=O)(=O)Oc1ccc(NC(=O)C2CCCCCC2)cc1`, the growth is 98.3% (inactive). The figure for `NNC(=O)Oc1c(Cl)cc(Cl)cc1[N+](=O)[O-]` is 105% (inactive); for `O=C1c2ccccc2C(=O)c2c1ccc(C(Br)Br)c2[N+](=O)[O-]` it is 90.2% (inactive). Consider `COc1ccc(NC(=O)C2CC3C=CC2C3)c([N+](=O)[O-])c1` (stereo not given), for which the growth is 98.6% (inactive). Regarding `CC[C@@H](C(=O)[C@H](C)[C@H](O)[C@@H](C)[C@H]1O[C@H]([C@@H](CC)C(=O)N(CC)CC)CC[C@H]1C)C1O[C@]2(C=C[C@@H](O)[C@]3(CC[C@@](C)([C@H]4CC[C@](O)(CC)[C@H](C)O4)O3)O2)[C@H](C)C[C@@H]1C` (stereo not given in full), the growth was 38.2% (inactive). Regarding `COc1cc(-c2nn(-c3cccc(NC(=O)NCCNC(=O)c4cccc(C(F)(F)F)c4)c3)cc2-c2ccncc2)ccc1Cl`, the growth is 22.2% (inactive). The figure for `O=C(O)c1cc([N+](=O)[O-])ccc1Oc1ccccc1` is 94.6% (inactive); for `CCOC(=O)c1cc(C(=O)c2cc(OC)c(OC)c(OC)c2)n2nc(C)ccc12` it is 15% (inactive). The same measure for `CC[C@@H](C(=O)[C@@H](C)[C@@H](O)[C@H](C)[C@@H]1O[C@@H]([C@@H](CC)C(=O)O)CC[C@@H]1C)C1O[C@]2(C=CC(=O)[C@]3(CC[C@@](C)([C@H]4CC[C@](O)(CC)[C@H](C)O4)O3)O2)[C@H](C)C[C@@H]1C` (stereo not given in full): 16.2% (inactive); for `Cc1ccc(S(=O)(=O)N(C)CCCCCC(=O)O)cc1`: 97.9% (inactive).

As for `COc1ccc(C2=Cn3c(CCC(=O)c4nc5ccccc5[nH]4)nnc3SC2)cc1`, the growth was 92% (inactive). The figure for `CCCN(CCC)C(=O)[C@H](CC)[C@@H]1CC[C@@H](C)[C@@H]([C@H](C)[C@@H](O)[C@@H](C)C(=O)[C@H](CC)C2O[C@]3(C=C[C@@H](O)[C@]4(CC[C@@](C)([C@H]5CC[C@](O)(CC)[C@H](C)O5)O4)O3)[C@H](C)C[C@@H]2C)O1` (stereo not given in full) is 8.44% (active). For the compound `OCC1OC(n2cnc3c(NCc4ccco4)ncnc32)C(O)C1O` (stereo not given), the growth is 21.7% (inactive). The figure for `CC[C@@H](C(=O)[C@H](C)[C@H](O)[C@@H](C)[C@H]1O[C@H]([C@@H](CC)C(=O)O)CC[C@H]1C)C1O[C@]2(C=C[C@@H](O)[C@]3(CC[C@@](C)([C@H]4CC[C@](O)(CC)[C@H](C)O4)O3)O2)[C@H](C)C[C@@H]1C` (stereo not given in full) is 2.48% (active). The same measure for `O=C(/C=C/c1cccc(B(O)O)c1)c1cccc(B(O)O)c1`: -30.8% (active); for `Cc1ccc(Cl)cc1NC(=O)CCl`: 102% (inactive). As to `COc1cc(/C=C/c2cc(/C=C/c3ccc(O)c(OC)c3)nc(N)n2)ccc1O`, the growth was 11.9% (inactive). Take `C/C(=N\O)c1ccc(NC(=O)CSc2nnc(-c3ccccc3)n2-c2ccccc2)cc1`: the growth is 52.6% (inactive). For `O=C(NCCCNS(=O)(=O)c1ccc(Cl)cc1)Nc1ccc(-n2cc(-c3ccncc3)c(-c3ccc(Cl)c(O)c3)n2)cc1`, the growth was 47.9% (inactive).

Regarding `CS(=O)(=O)c1nccc(-c2c(-c3cccc(OCCN4CCOCC4)c3)nc3sccn23)n1`, the growth was 81.3% (inactive). The figure for `C=CCSC(CC)(CC)C(=O)NC` is 103% (inactive). The same measure for `CCn1c(SC/C(=N/O)c2ccccc2)nnc1-c1ccccc1`: 93.7% (inactive). Consider `CCN(CC)CCOc1ccc2c(c1O)C(=O)c1ccccc1C2=O`, for which the growth is 91.9% (inactive).

In the case of `CS(=O)(=O)c1nccc(-c2c(-c3cccc(O)c3)nc3sccn23)n1`, the growth is 92.4% (inactive). The same measure for `CC(=O)[C@H]1CC[C@]2(C)[C@@H]1CC[C@@H]1[C@@]3(C)CC(CCC#N)(CCC#N)C(=O)C(C)(C)[C@@H]3CC[C@]12C`: 101% (inactive). Consider `COc1cc(-c2nn(-c3cccc(NC(=O)CN4CCOCC4)c3)cc2-c2cccnc2)ccc1Cl`, for which the growth is 87% (inactive). The figure for `CNS(=O)(=O)Oc1ccc(-c2sc3cc(OS(=O)(=O)NC)ccc3c2C(=O)c2ccc(OCCN3CCCCC3)cc2)cc1` is 65% (inactive); for `Clc1ccc(/C=C2\CCCC3C2=Nc2ccccc2NC3c2ccc(Cl)cc2)cc1` (stereo not given) it is 92.3% (inactive); for `CCOS(=O)(=O)c1c(C(C)C)cc(C(C)C)cc1C(C)C` it is 99.4% (inactive).

Consider `COc1cc(/C=C/c2cc(/C=C/c3ccc(O)c(OC)c3)n(C(=O)Nc3ccccc3Cl)n2)ccc1O`, for which the growth was 4.06% (active).
